This passage reports activation results from PubChem BioAssay AID1697 (The Scripps Research Institute Molecular Screening Center, 2009).

Some of the results follow. Unmarked numbers belong to inactive results. Calls of active or inactive are those of the source.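 The calls were made as follows: active = percent activation above the mean of DMSO-only control wells plus 3 SD of those wells (cut at about 18% in these data); inactive = the rest.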

For this assay, the target named is Neuropeptide Y receptor type 1 (Homo sapiens) (UniProt P25929). As to the kind of experiment: human Y1 receptor agonism – cell-based, fluorescence, counter-screen for NPY-Y1 potentiator project, confirmation (AID 1697).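 Also: cells challenged with isoproterenol plus Ro 20-1724 with no NPY in test wells; Y1 agonism lowers isoproterenol-driven cAMP and reduces probe fluorescence.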 The conditions noted are these: HEK293 Y1-CNGC, membrane potential fluorescence, agonist mode; at 3.6 µM; hits give high values. (In general: A counterscreen serves to expose hits that act by an unwanted route or on another target.)
Sequence of Neuropeptide Y receptor type 1 (Homo sapiens) (P25929 whole entry, looked up): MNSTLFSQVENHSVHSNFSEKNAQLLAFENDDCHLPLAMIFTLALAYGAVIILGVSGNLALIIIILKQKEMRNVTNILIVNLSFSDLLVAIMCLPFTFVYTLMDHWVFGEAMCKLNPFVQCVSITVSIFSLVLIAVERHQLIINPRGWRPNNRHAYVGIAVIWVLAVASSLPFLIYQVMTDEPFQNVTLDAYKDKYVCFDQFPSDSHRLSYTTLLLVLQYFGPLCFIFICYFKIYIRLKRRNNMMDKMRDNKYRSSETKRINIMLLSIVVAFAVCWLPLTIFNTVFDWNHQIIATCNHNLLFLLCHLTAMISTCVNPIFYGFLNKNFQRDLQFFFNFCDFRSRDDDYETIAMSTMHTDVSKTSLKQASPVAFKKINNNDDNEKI

Take `CSC1=NP(=S)(SC)N(C)c2nc3n(c21)CCC3` (configuration not stated): the activation was 9.49%.
Under `Cc1nn(Cc2ccccc2Cl)c(Cl)c1C(=O)OC(C(=O)NC(N)=O)C(C)C` (configuration not stated) stands 30.6% (active).
